Reference: PubChem BioAssay AID1159580 (chemical genetic matrix, 2015)
“And” between values parts separate entries of the source, which are not always exact repeats. Identical values can stand only once. Among all 5,500 compounds or so, about 2,000 (36%) were called active. Roughly 18% stayed inconclusive and do not appear here. No stated cut-off is given here; in the data, active means normalized growth mostly below about 0.91 (no sharp cut-off); inconclusive means no clear call, values can overlap the other calls; inactive means mostly above about 0.92. This is one part of the list.

Experiment: chemical genetic growth profiling, strain panel (AID 1159580);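 further: tested at 20 µM; growth read once vehicle control cultures reached saturation at 30 °C; 1 = growth at the plate median or of vehicle wells; lower values mean less growth of the strain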
Conditions: S. cerevisiae deletion strains, growth OD

Measured: normalized growth

NC(=O)c1cc([N+](=O)[O-])cc([N+](=O)[O-])c1
inactive: locus YAL021C, strain ccr4, active compounds read low 1.03 | locus YAL026C, strain drs2, active compounds read low 0.962 | locus YAL030W, strain snc1, active compounds read low 1.01 | locus YBL061C, strain skt5, active compounds read low 1.02 | locus YBR009C, strain hhf1, active compounds read low 0.972 | locus YBR021W, strain FUR4, active compounds read low 0.99 | locus YBR023C, strain chs3, active compounds read low 1.02 | locus YBR171W, strain sec66, active compounds read low 1.04 | locus YBR229C, strain ROT2, active compounds read low 1.02 | locus YBR231C, strain swc5, active compounds read low 0.991 | locus YBR279W, strain paf1, active compounds read low 1.03 | locus YCL011C, strain gbp2, active compounds read low 1.02 | locus YCL016C, strain dcc1, active compounds read low 1.05 | locus YCL029C, strain bik1, active compounds read low 0.983 | locus YCL061C, strain MRC1, active compounds read low 1.01 | locus YCL069W, strain vba3, active compounds read low 1.02 | locus YCR088W, strain abp1, active compounds read low 1.02 | locus YDL005C, strain med2, active compounds read low 1.03 | locus YDL035C, strain GPR1, active compounds read low 0.992 | locus YDL040C, strain nat1, active compounds read low 1.01 | locus YDL074C, strain BRE1, active compounds read low 0.986 | locus YDL101C, strain DUN1, active compounds read low 0.989 | locus YDL134C, strain PPH21, active compounds read low 1.01 | locus YDL185W, strain tfp1, active compounds read low 0.974 | locus YDL192W, strain arf1, active compounds read low 0.986 | locus YDR001C, strain nth1, active compounds read low 1.01 | locus YDR069C, strain doa4, active compounds read low 0.979 | locus YDR101C, strain arx1, active compounds read low 0.982 | locus YDR159W, strain sac3, active compounds read low 1.04 | locus YDR162C, strain NBP2, active compounds read low 0.992 | locus YDR297W, strain sur2, active compounds read low 1 | locus YDR318W, strain mcm21, active compounds read low 0.974 | locus YDR334W, strain swr1, active compounds read low 1.03 | locus YDR335W, strain msn5, active compounds read low 1.02 | locus YDR388W, active compounds read low 0.996 | locus YDR502C, strain sam2, active compounds read low 0.983 | locus YEL003W, strain gim4, active compounds read low 0.961 | locus YEL037C, strain rad23, active compounds read low 1.01 | locus YEL061C, strain CIN8 (second series), active compounds read low 1.02 | locus YEL061C, strain CIN8, active compounds read low 1.01 | locus YER015W, strain faa2, active compounds read low 1.02 | locus YER016W, strain bim1, active compounds read low 0.999 | locus YER110C, active compounds read low 0.979 | locus YER111C, strain swi4, active compounds read low 1.04 | locus YER155C, strain BEM2, active compounds read low 1.01 | locus YER167W, strain BCK2, active compounds read low 1.02 | locus YFR010W, strain ubp6, active compounds read low 0.995 | locus YGL078C, strain dbp3, active compounds read low 0.995 | locus YGL086W, strain mad1, active compounds read low 0.968 | locus YGL167C, strain pmr1, active compounds read low 1.02 | locus YGL173C, strain kem1, active compounds read low 1.01 | locus YGL227W, strain vid30, active compounds read low 1.02 | locus YGL240W, strain doc1, active compounds read low 0.969 | locus YGL248W, strain PDE1, active compounds read low 1.02 | locus YGL253W, strain hxk2, active compounds read low 0.994 | locus YGR078C, strain PAC10, active compounds read low 1 | locus YGR135W, strain pre9, active compounds read low 0.978 | locus YGR252W, strain gcn5, active compounds read low 0.906 | locus YHR013C, strain ard1, active compounds read low 1.09 | locus YHR027C, strain rpn1, active compounds read low 0.997 | locus YHR030C, strain SLT2, active compounds read low 1.02 and 0.959 | locus YHR079C, strain IRE1 (second series), active compounds read low 0.996 | locus YHR079C, strain IRE1, active compounds read low 0.955 | locus YHR094C, strain hxt1, active compounds read low 0.954 | locus YHR129C, strain ARP1, active compounds read low 1.02 | locus YHR142W, strain chs7, active compounds read low 1.01 | locus YHR200W, strain rpn10, active compounds read low 0.997 | locus YIL066C, strain RNR3, active compounds read low 1.01 | locus YIL073C, strain SPO22, active compounds read low 0.993 | locus YIL125W, strain kgd1, active compounds read low 1 | locus YIR030C, strain dcg1, active compounds read low 1 | locus YJL092W, strain hpr5, active compounds read low 1.02 | locus YJL095W, strain BCK1 (second series), active compounds read low 1.01 | locus YJL095W, strain BCK1, active compounds read low 0.994 and 0.966 | locus YJL115W, strain asf1, active compounds read low 1.02 | locus YJL129C, strain trk1, active compounds read low 1.1 | locus YJL134W, strain LCB3, active compounds read low 1.01 | locus YJL154C, strain vps35, active compounds read low 1.03 | locus YJL164C, strain tpk1, active compounds read low 0.977 | locus YJL166W, strain qcr8, active compounds read low 1 | locus YJL168C, strain set2, active compounds read low 0.997 | locus YJL187C, strain SWE1 (second series), active compounds read low 1.01 | locus YJL187C, strain SWE1, active compounds read low 1.03 | locus YJR043C, strain POL32, active compounds read low 0.967 | locus YJR066W, strain TOR1, active compounds read low 0.918
active: locus YDR137W, strain rgp1, active compounds read low 1.25 [resistant] | locus YDR195W, strain ref2 0.78 | locus YDR392W, strain spt3, active compounds read low 0.633 | locus YER155C, strain BEM2 (second series), active compounds read low 0.788
